# Mdm2 MdmX PPI – human Mdm2/MdmX binding inhibition | SaOS-2 split-luciferase Mdm2/MdmX complementation, luminescence | 330,000 compounds, 3% hits | inhibition, % at 8 µM | O15151+Q00987;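 active = inhibition of at least 50% at 8 µM in the primary screen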
# Target sequence (O15151 whole entry, looked up): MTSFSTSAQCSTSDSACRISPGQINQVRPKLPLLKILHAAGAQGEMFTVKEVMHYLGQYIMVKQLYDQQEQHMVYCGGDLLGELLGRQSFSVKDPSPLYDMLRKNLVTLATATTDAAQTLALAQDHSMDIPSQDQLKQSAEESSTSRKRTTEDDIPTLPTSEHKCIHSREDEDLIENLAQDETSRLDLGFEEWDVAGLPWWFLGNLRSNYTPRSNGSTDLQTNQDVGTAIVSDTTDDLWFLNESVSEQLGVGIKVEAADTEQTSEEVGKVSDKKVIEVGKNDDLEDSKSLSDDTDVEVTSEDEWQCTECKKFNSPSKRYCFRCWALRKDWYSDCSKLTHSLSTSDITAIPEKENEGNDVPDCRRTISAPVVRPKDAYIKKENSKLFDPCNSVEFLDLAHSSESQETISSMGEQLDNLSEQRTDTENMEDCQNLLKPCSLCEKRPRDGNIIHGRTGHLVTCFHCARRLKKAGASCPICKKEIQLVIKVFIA
# Target sequence (Q00987 whole entry, looked up): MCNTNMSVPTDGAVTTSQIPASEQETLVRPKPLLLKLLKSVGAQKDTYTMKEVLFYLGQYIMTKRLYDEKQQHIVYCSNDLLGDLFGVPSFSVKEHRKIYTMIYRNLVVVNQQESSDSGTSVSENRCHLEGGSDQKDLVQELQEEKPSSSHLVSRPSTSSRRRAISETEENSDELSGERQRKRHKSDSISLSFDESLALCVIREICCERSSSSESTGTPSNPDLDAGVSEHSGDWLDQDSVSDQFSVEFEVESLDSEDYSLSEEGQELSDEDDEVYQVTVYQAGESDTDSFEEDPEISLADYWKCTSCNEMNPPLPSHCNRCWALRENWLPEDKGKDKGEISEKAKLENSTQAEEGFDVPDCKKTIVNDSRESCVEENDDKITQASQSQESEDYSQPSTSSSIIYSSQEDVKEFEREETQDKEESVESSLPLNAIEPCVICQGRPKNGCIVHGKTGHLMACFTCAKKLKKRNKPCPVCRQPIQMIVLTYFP
# Jurkat NFkB inh – inhibitors of the PMA/ionomycin-induced NF-kB reporter in Jurkat cells; PMA/ionomycin-induced NF-kB luciferase reporter, luminescence; inhibition, % at 4 µM; 330,000 compounds, 0.53% hits; AID 435003; in the data active = inhibition above about 50%
# 697 NFkB inh – inhibitors of the PMA/ionomycin-induced NF-kB reporter in 697 B cells; 697 B-cell NF-kB luciferase reporter, 16 h; inhibition, % at 4 µM; 330,000 compounds, 0.33% hits; AID 435022; in the data active = inhibition above about 35%
# Shn3 3UTR inh – Schnurri-3 reporter inhibition in Clone20 osteoblasts. Clone20 osteoblast Shn3 3'UTR firefly luciferase, 24 h. 360,000 compounds, 0.52% hits. inhibition, % at 12.5 µM;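 active = mean inhibition of at least 75% with every replicate also reaching 75%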
# Gli-Sufu antag – Gli-Sufu pathway antagonism | inhibition, % at 5 µM | 340,000 compounds, 0.74% hits | Sufu-KO-LIGHT fibroblasts, Gli luciferase reporter luminescence;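 active = inhibition above about 55%, limit read from the data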
# Jurkat NFkB conf – inhibitors of the PMA/ionomycin-induced NF-kB reporter in Jurkat cells, retest; shares compounds with Jurkat NFkB inh; Jurkat NF-kB luciferase, 16 h; inhibition, % at 4 µM; 2,700 compounds, 27% hits;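 active = inhibition reaching about 45% at 4 µM in either replicate, limit read from the data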
# 697 NFkB conf – inhibitors of the PMA/ionomycin-induced NF-kB reporter in 697 B cells, retest; shares compounds with 697 NFkB inh; 697 B-cell NF-kB luciferase, 16 h; inhibition, % at 4 µM; 2,000 compounds, 35% hits; AID 449746; in the data active = inhibition mostly above about 28%, no sharp cut-off; inactive = mostly below about 22%
# Mdm2-MdmX conf – confirmation of human Mdm2/MdmX interaction inhibitors. shares compounds with Mdm2 MdmX PPI. Mdm2-MdmX binding, luminescent assay. inhibition, % at 8 µM. 10,000 compounds, 55% hits. AID 489028; in the data active = inhibition above about 40%
# FLuc counter – counter-screen for Mdm2/MdmX inhibitors: full-length luciferase; shares compounds with Mdm2 MdmX PPI; SaOS-2 full-length luciferase counterscreen, luminescence; inhibition, % at 8 µM; 6,200 compounds, 77% hits; AID 504607;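 active = mean inhibition at 8 µM reaching about 37%, which flags the compound as non-specific, limit read from the data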;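 note: p53-null SaOS-2 cells with luciferase driven by a doxycycline-inducible promoter; compound on cells about two nights before reading with doxycycline added after day one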
# Numbers stand for hits; i = inactive; nt = not tested or not shown. Hits are enriched below; roughly 3.8% of the tested compounds scored in any of these assays.
SMILES,Mdm2 MdmX PPI,Jurkat NFkB inh,697 NFkB inh,Shn3 3UTR inh,Gli-Sufu antag,Jurkat NFkB conf,Mdm2-MdmX conf,FLuc counter,others
COc1cc(/C=C/c2ccc3cccc(OC)c3n2)c(O)c([N+](=O)[O-])c1,i,i,i,i,i,nt,nt,nt,
Cc1ccc(/C=N/NC(=O)c2cc(-c3cccnc3)nc3ccccc23)cc1,54,63,i,i,i,i,41,48,
Cc1[nH]n(-c2ccccc2)c(=O)c1/C=N/Nc1nncc(-c2ccccc2)n1,88,55,i,i,85,i,86,55,
Nc1nc(-c2cccnc2)nc2sc3c(c12)CCCC3,i,i,i,i,i,i,nt,nt,
O=C(C[n+]1ccc(/C=C/c2ccccc2)cc1)c1ccc2c(c1)OCCO2,75,54,i,nt,i,i,i,nt,
Cc1ccc(N(C)S(=O)(=O)c2cccc(C(=O)NCC(c3cccs3)N3CCOCC3)c2)cc1 (centres undefined),i,i,i,i,i,nt,nt,nt,
Oc1ccc2ccccc2c1C=Nc1ccc(Cl)cn1,i,i,i,i,i,nt,nt,nt,
O=C(c1nnsc1S(=O)c1ccc(Cl)cc1)N1CCOCC1 (centres undefined),99,70,i,94,i,i,94,53,
Cc1cc(NC(=O)c2cc(-c3ccncc3)nc3c(C)cccc23)no1,61,52,i,i,i,i,49,53,
COc1cc(OC)cc(C(=O)Nc2ccc(N3CCN(C(=O)c4cccs4)CC3)cc2)c1,63,64,i,i,i,i,70,69,
COc1ccc(/C=N/NC(=O)c2[nH]c3ccc(Br)cc3c2-c2ccccc2)cc1,74,84,i,i,i,61,60,108,
O=C1C=CC(O)(c2cc(=O)c3c(O)cc(O)cc3o2)C=C1,99,89,i,97,i,71,66,48,697 NFkB conf=i
c1ccc2c(c1)CCN(c1nc3cc4c(cc3s1)OCO4)C2,i,i,i,i,i,i,nt,nt,697 NFkB conf=i
NC1=NC[C@H](Cc2ccc(O)cc2)N1CCCCC1CCCCC1,50,79,41,i,59,50,i,nt,697 NFkB conf=40
COc1ccc(-c2nc(-c3ccccn3)no2)cc1,89,77,48,88,69,86,91,54,697 NFkB conf=39
Cc1ccc(C)c(C(=O)CN2C(=O)c3ccccc3C2=O)c1,i,i,i,i,i,nt,nt,nt,
Cc1cc(-c2nnc(CCC(=O)NC(C)(C)C34CC5CC(CC(C5)C3)C4)o2)no1,i,i,i,i,i,nt,nt,nt,
COc1ccc(OC)c(Nc2cc(-c3ccccc3)nc(N)n2)c1,69,56,i,nt,i,i,71,72,
COc1cccc(/C=N/Nc2ncnc(Cl)c2N)c1O,100,56,i,i,79,i,83,i,
CC1=C(C(=O)Nc2cccc(F)c2)C(c2ccsc2)C2=C(CC(C)(C)CC2=O)N1 (centres undefined),54,50,i,i,i,i,54,55,
CCOC(=O)CN1C(=O)C(CC)Oc2ccccc21 (centres undefined),i,i,i,i,i,nt,nt,nt,
CCOC(=O)c1cnc(SCc2ccccc2)nc1N,i,i,i,i,i,nt,nt,nt,697 NFkB conf=i
O=C(c1ccc(CS(=O)c2ccccc2Cl)o1)N1CCN(c2ccccn2)CC1 (centres undefined),62.8,52.2,i,i,i,i,56.0,45.3,
Cc1onc(-c2ccccc2)c1C(=O)OCCOc1cccc(Cl)c1,52,52,i,i,i,i,62,64,
O=C(O)c1cccc(N/N=C/c2sc(N3CCOCC3)nc2-c2ccccc2)c1,i,i,i,i,i,nt,nt,nt,
SMILES,Mdm2 MdmX PPI,Jurkat NFkB inh,697 NFkB inh,Shn3 3UTR inh,Gli-Sufu antag,Jurkat NFkB conf,Mdm2-MdmX conf,FLuc counter,others
CCN(CC)c1ccc2nc3ccc(N)cc3[n+](-c3ccccc3)c2c1,92,83,i,90,93,68,93,i,
Cc1ccc(C(=O)OCC(=O)NCCN2C(=O)CSC2=O)cc1[N+](=O)[O-],i,i,i,i,i,nt,nt,nt,
CC(=O)Cn1cnc2c(cnn2-c2ccc(C)c(C)c2)c1=O,i,i,i,i,i,nt,nt,nt,
Cc1sc(NC(=O)CSC2=NCCS2)nc1-c1ccccc1,i,i,i,i,i,nt,nt,nt,
Cc1ccc(N/C=C/C(=O)c2cccs2)cc1C,i,i,i,i,i,i,nt,nt,697 NFkB conf=i
COc1ccc(N/N=C/c2c(C(=O)O)ccc3ccccc23)cc1,86,54,i,93,i,i,90,i,
Cc1cc(-c2ccc(S(=O)(=O)N(C)c3ccc(C)c(C)c3)s2)on1,56,57,i,i,i,i,54,47,
COc1ccc(/C=N/OCC(=O)Nn2c(C)nc3ccccc3c2=O)cc1,i,i,i,i,i,nt,nt,nt,
CCCC1=Nc2cc(C(=O)NCCCOCC)ccc2Sc2ccccc21,60,57,i,i,i,51,72,124,
CCN(CC)c1ccc(/C=N/NC(=O)c2cccc(S(=O)(=O)N3CCOCC3)c2)c(O)c1,75,64,i,89,nt,i,84,53,
COc1cccc2sc(Nc3nc(-c4ccncc4)cs3)nc12,61.0,60.3,i,i,i,i,45.9,51.0,
CCOc1ccc(Br)cc1/C(C)=N\NC1=NCCN1,70,70,i,i,i,i,55,56,
NC(N)=NC(N)=Nc1ccc2ccccc2c1,i,i,i,i,i,nt,nt,nt,
O=C(CCN1C(=O)/C(=C/c2ccccc2Cl)SC1=S)NC1CCCC1,i,i,i,i,i,nt,nt,nt,
O=C(Nc1ccc(-c2csc(Nc3ccccc3)n2)cc1)c1cc([N+](=O)[O-])cc(C(F)(F)F)c1,i,i,i,i,i,nt,nt,nt,
CCCCCCCCCCOC(=O)Cn1c(COc2ccccc2OC)[n+](C)c2ccccc21,100,57,39,89,85,60,89,i,697 NFkB conf=53
CCCCn1c(N)c(N(CC(C)C)C(=O)CSCc2ccc(Cl)c(Cl)c2)c(=O)[nH]c1=O,i,i,i,i,i,nt,nt,nt,
COc1ccc(C(=O)NC2CCCc3ccccc32)cc1[N+](=O)[O-] (centres undefined),67,54,i,i,i,i,58,53,
COc1ccc(S(=O)(=O)/N=C2\C=C(Nc3ccc(O)cc3)C(=O)c3ccccc32)cc1,100,74,i,97,95,83,94,i,
O=C(c1cn(Cc2ccccc2)nc1-c1ccccc1)N1CCN(c2ccccn2)CC1,53,53,i,i,i,i,50,71,

# Screens from PubChem.
